Source: the supplement of paper PMC11537057
Counter-ions that a name gives are not always drawn. ± gives the standard deviation of the averaged measurements. The full ranking holds about 1,700 compounds; the median of “cell number in HSV-1-infected wells relative to infected DMSO wells (H2B-RFP signal)” is about 100, and the highest 2% start at about 140. The list comes from a sample in which the highest values are over-represented; it also holds similar structures and randomly drawn compounds.

These compounds were tested on A549 infected with HSV-1 (assay: cell number in HSV-1-infected wells relative to infected DMSO wells (H2B-RFP signal); higher = more surviving cells (uninfected or antiviral-protected wells give about 200%; low = toxicity)). Settings: 10 µM; 48 h; MOI: 0.1.
Experimental: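 Selleck FDA-approved library (L1300) screened in duplicate at 10 µM on A549 H2B-mRuby cells in 384-well plates, infected with HSV-1 strain 17 YFP-ICP4 at MOI 0.1 one hour before drug addition. Imaged after 2 days at 37°C. Cell growth (H2B-RFP) and infection (ICP4-YFP) are expressed as % of DMSO-treated wells. Hits: growth >90% and infection <20% of DMSO.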

Row | SMILES | cell number in HSV-1-infected wells
1 | C#Cc1cccc(Nc2ncnc3cc4c(cc23)OCCOCCOCCO4)c1 [Icotinib] | 113 ± 1.4%
2 | CCCCCCCCN=c1ccn(CCCCCCCCCCn2ccc(=NCCCCCCCC)cc2)cc1 [Octenidine Dihydrochloride] | 14.6 ± 4.9%
3 | Nc1nc(O)c2ncn(CCC(CO)CO)c2n1 [Penciclovir] | 205 ± 4.4%
4 | CC(=O)OCC(CCn1cnc2cnc(N)nc21)COC(C)=O [Famciclovir] | 104 ± 3.7%
5 | OC[C@H]1O[C@@H](O[C@@H]2[C@@H](CO)OC(O)(CO)[C@H]2O)[C@H](O)[C@@H](O)[C@H]1O (mixture of isomers) [Lactulose] | 115 ± 1.3%
6 | C(=C\c1ccccc1)/CN1CCN(C(c2ccccc2)c2ccccc2)CC1 [Cinnarizine] | 117 ± 4.5%
7 | CN1CCC(OC(c2ccccc2)c2ccccc2)CC1 [Diphenylpyraline HCl] | 98.9 ± 17%
8 | CN1CCN(C(c2ccccc2)c2ccccc2)CC1 [Cyclizine 2HCl] | 153 ± 28%
9 | C[N+](C)(C)CCO.O=C([O-])C(O)C(O)C(=O)O (centres undefined) [Choline bitartrate] | 124 ± 12%
10 | COc1cc(C2Oc3cc([C@H]4Oc5cc(O)cc(O)c5C(=O)[C@@H]4O)ccc3OC2CO)ccc1O (some centres undefined) [Silibinin] | 95.4 ± 7%
11 | C=C[C@@H]1C[C@]1(NC(=O)[C@@H]1C[C@@H](Oc2ncc(OC)c3ccc(Cl)cc23)CN1C(=O)[C@@H](NC(=O)OC(C)(C)C)C(C)(C)C)C(=O)NS(=O)(=O)C1CC1 [Asunaprevir] | 94.5 ± 22%
12 | CCCCc1nc(C)c(CC(=S)N(C)C)c(=O)n1Cc1ccc(-c2ccccc2-c2nnn[nH]2)cc1 [Fimasartan] | 88.2 ± 16%
13 | Cc1cn(-c2cc(NC(=O)c3ccc(C)c(Nc4nccc(-c5cnccn5)n4)c3)cc(C(F)(F)F)c2)cn1 [Radotinib] | 64.4 ± 25%
14 | N[C@@H](Cc1c[nH]c2ccc(O)cc12)C(=O)O [5-hydroxytryptophan (5-HTP)] | 121 ± 13%
15 | O=C(O)c1ccc(NC(=O)[C@H](Cc2ccc(O)cc2)NC(=O)c2ccccc2)cc1 [Bentiromide] | 101 ± 29%
16 | CC1(C)CCC(C)(C)c2cc(NC(=O)c3ccc(C(=O)O)cc3)ccc21 [Tamibarotene] | 143 ± 7.9%
17 | C=C(c1ccc(C(=O)O)cc1)c1cc2c(cc1C)C(C)(C)CCC2(C)C [Bexarotene] | 85.7 ± 8.3%
18 | CCN(CC)C(=O)N1CCN(C)CC1 [Diethylcarbamazine citrate] | 89.5 ± 22%
19 | NC(=NCCCCCCN=C(N)N=C(N)Nc1ccc(Cl)cc1)N=C(N)Nc1ccc(Cl)cc1 [Chlorhexidine?2HCl] | 9.11 ± 0.6%
20 | Nc1nc(Cl)nc2c1ncn2[C@H]1C[C@H](O)[C@@H](CO)O1 [Cladribine] | 42.1 ± 4.5%
21 | Nc1ncn([C@@H]2O[C@H](CO)[C@@H](O)[C@H]2O)c(=O)n1 [Azacitidine] | 98.3 ± 4.2%
22 | Nc1ncn([C@H]2C[C@H](O)[C@@H](CO)O2)c(=O)n1 [Decitabine] | 166 ± 12%

Row | SMILES | cell number in HSV-1-infected wells
23 | O=c1[nH]c(=O)n([C@H]2C[C@H](O)[C@@H](CO)O2)cc1I [Idoxuridine] | 175.6 ± 1.1%
24 | Cc1cn([C@@H]2C[C@@H](O)[C@H](CO)O2)c(=O)[nH]c1=O [Telbivudine] | 102 ± 8.7%
25 | O=c1[nH]c(=O)n([C@H]2C[C@H](O)[C@@H](CO)O2)cc1F [Floxuridine] | 53.3 ± 3.6%
26 | CC[C@H](C)C(=O)O[C@H]1C[C@H](O)C=C2C=C[C@H](C)[C@H](CC[C@@H](O)C[C@@H](O)CC(=O)O)[C@H]21 [Pravastatin sodium] | 95.3 ± 16%
27 | NC(=O)c1cn(Cc2c(F)cccc2F)nn1 [Rufinamide] | 120 ± 12%
28 | C[C@H]1CNCCCN1S(=O)(=O)c1cccc2cncc(F)c12 [Ripasudil (K-115) hydrochloride dihydrate] | 114 ± 7%
29 | N#Cc1cc(-c2n[nH]c(-c3ccncc3)n2)ccn1 [Topiroxostat] | 111 ± 12%
30 | Cc1ncc([N+](=O)[O-])n1CC(C)O (centres undefined) [Secnidazole] | 99.4 ± 14%
31 | NS(=O)(=O)c1cc2c(cc1Cl)N=CNS2(=O)=O [Chlorothiazide] | 114 ± 25%
32 | C1N2CN3CN1CN(C2)C3 [Methenamine] | 124 ± 25%
33 | COc1ccc2cc(CCC(C)=O)ccc2c1 [Nabumetone] | 97.7 ± 6.2%
34 | CN1CCN(CCCN2c3ccccc3Sc3ccc(Cl)cc32)CC1 [Prochlorperazine Dimaleate] | 163 ± 4.8%
35 | OCCN1CCN(CCCN2c3ccccc3Sc3ccc(Cl)cc32)CC1 [Perphenazine] | 86.76 ± 0.7%
36 | CN1CCN(CCCN2c3ccccc3Sc3ccc(Cl)cc32)CC1 [Prochlorperazine dimaleate salt] | 124 ± 49%
37 | CN1CCN(CCCN2c3ccccc3Sc3ccc(C(F)(F)F)cc32)CC1 [Trifluoperazine 2HCl] | 57.5 ± 10%
38 | CC(C)C(=O)OCC(=O)[C@@]12O[C@H](C3CCCCC3)O[C@@H]1C[C@H]1[C@@H]3CCC4=CC(=O)C=C[C@]4(C)[C@H]3[C@@H](O)C[C@@]12C [Ciclesonide] | 120 ± 13%
39 | Cc1onc(-c2c(Cl)cccc2Cl)c1C(=O)N[C@@H]1C(=O)N2[C@@H]1SC(C)(C)[C@@H]2C(=O)O [Dicloxacillin Sodium] | 146 ± 32%
40 | Cc1onc(-c2c(F)cccc2Cl)c1C(=O)N[C@@H]1C(=O)N2[C@@H]1SC(C)(C)[C@@H]2C(=O)O [Flucloxacillin sodium] | 111 ± 11%
41 | Cc1onc(-c2ccccc2Cl)c1C(=O)N[C@@H]1C(=O)N2[C@@H]1SC(C)(C)[C@@H]2C(=O)O [Cloxacillin Sodium] | 114 ± 15%
42 | C[C@]12CC[C@@H]3c4ccc(O)cc4C[C@@H](CCCCCCCCC[S+]([O-])CCCC(F)(F)C(F)(F)F)[C@H]3[C@@H]1CC[C@@H]2O (some centres undefined) [Fulvestrant] | 74.6 ± 24%
43 | C[C@@H](O)[C@H]1C(=O)N2C(C(=O)O)=C(S[C@@H]3CN[C@H](CNS(N)(=O)=O)C3)[C@H](C)[C@H]12 [Doripenem Hydrate] | 98.3 ± 14%
44 | C[C@@H](O)[C@H]1C(=O)N2C(C(=O)O)=C(S[C@@H]3CN[C@H](CNS(N)(=O)=O)C3)[C@H](C)[C@H]12 [Doripenem] | 124 ± 13%
